Several values for one entry are separate records, joined by “and”; a condition that tells them apart may be missing. Identical values can stand only once. Results filed as inconclusive are left out. Some compounds were tested as several samples or in several runs, with calls that do not always agree. Activity calls are given as the source filed them. Unless noted, calls follow the shape of the dose curve; as a rule, active = well fitted curve in the direction sought with a large enough effect; inconclusive = small, poorly fitted or top-dose-only effect, or another doubt; inactive = no such curve, though single readings can be large; an effect the other way counts as inactive or inconclusive.

The values that follow come from PubChem BioAssay (NCATS).

Assay [1] concerns the target Glutathione peroxidase 1 (Homo sapiens) (UniProt P07203). The assay is described as follows: Primary qHTS Assay for Inhibitors of Recombinant Selenoprotein Glutathione Peroxidase 1 (GPX1) (AID 1845191). Also: nearly all actives have a fitted effect of over 65% in size. Also: potency is read from the fitted curve at half-maximal effect. The procedure, abridged:
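NADPH consumption tracked by fluorescence at 340/450 nm between t=0 and t=15 min, room temperature. Final mix: 10 nM GPX1, 100 nM glutathione reductase, 1 mM GSH, 0.5 mM NADPH, 0.5 mM cumene hydroperoxide, 0.01% BSA; 30 min compound–enzyme preincubation.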
For orientation: In qHTS, concentration-response curves come from the screen itself.

The nature of assay [2]: NCATS anti-infectives library activity on the primary C. elegans qHTS viability assay (AID 1745855; calls by dose curve). The settings on record: C. elegans worm area imaging, day 7; at 41.8 µM (top of the series). The text has this:
Assay Development and Screening Technology Laboratory (ADST)
National Center for Advancing Translational Sciences (NCATS), Rockville, MD
National Institute of Health (NIH), Bethesda, Maryland
Caenorhabditis elegans has helped elucidate the evolutionarily conserved genetics underlying pathways and cellular processes implicated in human disease and may be ideally positioned to reveal novel pharmacological properties of exiting drugs. The organism's short life cycle and microscopic size is applicable to the technical requirements of high-throughput screening. Here a quantitative high-throughput screening (qHTS)-based forward chemical biology platform has been developed using C. elegans. 384-well microtiter plate laser scanning cytometry was used in the rapid detection and quantification of the fluorescent protein-encoded phenotype to score worm viability. In a proof-of-concept study, the pharmacological qHTS profile obtained from a library of 643 anti-infective compounds.
1. […] P. (2006) Quantitative high-throughput screening: A titration-based approach that efficiently identifies biological activities in large chemical libraries, P Natl Acad Sci USA 103, 11473-11478.
2. […] P., and Inglese, J. (2006) Fluorescent protein-based cellular assays analyzed by laser-scanning microplate cytometry in 1536-well plate format, Method Enzymol 414, 566-589.
3. Zuck, P., Lao, Z., Skwish, S., Glickman, J. F., Yang, K., Burbaum, J., and Inglese, J. (1999) Ligand-receptor binding measured by laser-scanning imaging, Proc Natl Acad Sci U S A 96, 11122-11127. […]
SEQUENCE No. (e.g., 1, 2, 3, etc.); […] (e.g., C. elegans, Compounds, Incubation, Read, etc.); VALUE and DESCRIPTION. […]
2. […] Library compounds, levamisole toxicity control and DMSO vehicle control added at 250 nL per well to 21 assay ready 384-well Greiner uClear plates and two DMSO control plates, transferred by Echo acoustic dispenser.
3. […] Add 30 uL per well strained TOP10 E. coli capsules diluted to OD600 = 0.85 in S medium to 23 assay ready 384-well Greiner uClear plates. […]

For assay [3], the target named is Phospholipid hydroperoxide glutathione peroxidase GPX4 (Homo sapiens) (UniProt P36969). The assay is described as follows: Primary qHTS Assay for Inhibitors of Recombinant Selenoprotein Glutathione Peroxidase 4 (GPX4) (AID 1845192). Also: nearly all actives have a fitted effect of over 65% in size. Also: potency is read from the fitted curve at half-maximal effect. As to activity change, negative = inhibition: % is scaled to controls: 0 for no effect and ±100 for the full control effect. In outline:
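NADPH consumption followed by fluorescence at 340/450 nm, t=0 and after 15 min at room temperature. Reaction started with cumene hydroperoxide (0.5 mM final) after 30 min compound–GPX4 preincubation; final 200 nM GPX4, 100 nM GR, 1 mM GSH, 0.5 mM NADPH.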

The target of assay [4] is Luciferin 4-monooxygenase (Photinus pyralis) (UniProt P08659). The assay is described as follows: Primary firefly luciferase (FLuc) qHTS assay for identification of artifact compounds. (AID 1845220). Also: nearly all actives have a fitted effect of over 60% in size.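 As to activity change, negative = inhibition: plate controls were DMSO vehicle for no effect and no enzyme for full effect.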 The procedure, abridged:
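Compounds sat 15 min at room temperature with 10 uM luciferin and 10 uM ATP (pH 7.6 Tris acetate). Firefly luciferase (10 nM final) was then added, and luminescence was read 5 min later. Data normalized to no-enzyme and DMSO controls were Hill-fitted.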

The nature of assay [5]: Viability counterscreen for antagonist of constitutive androstane receptor (CAR) against the NCATS DSHEA and TCM libraries (AID 1794837).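 Also: compound exposure lasted 24 h before viability reading; 0% is about no effect.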 The procedure, abridged: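 HepG2-CYP2B6-hCAR cells (2,500/well) were allowed to attach for 5 h, then exposed to compounds with 48 uM CITCO for 24 h at 37C. Viability was read by CellTiter-Fluor fluorescence after 1 h.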
(Counterscreens check selectivity or assay interference.)

Assay [6] is described as follows: Viability counterscreen for agonist of constitutive androstane receptor (CAR) against the NCATS DSHEA and TCM libraries (AID 1794838).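 Also: HepG2 cells with CYP2B6 reporter and hCAR plus 0.75 µM PK11195 antagonist; 0% is about no effect.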 The procedure, abridged: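 HepG2-CYP2B6-hCAR cells (2,500/well) attached 5 h, then got compounds plus 0.75 uM PK11195 final. After 24 h at 37C, viability read by CellTiter-Fluor fluorescence (Ex/Em 405/540 nm).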
Assay [7] is described as follows: HepG2 viability counterscreen (readout 2: ATP content) against the NCATS DSHEA and TCM libraries (AID 1794840).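 Also: HepG2 cells exposed to substances for about 24 h; 0% is about no effect.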 The procedure, abridged: (§1)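 HepG2 cells (1,000 cells/well) attached ~4 h, then treated ~24 h at 37C with substances. Protease activity read by GF-AFC (25 uM final, 30 min, Ex/Em 380/510 nm); ATP content then by CellTiter-Glo luminescence.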
Assay [8] is described as follows: HepG2 viability counterscreen (readout 1: protease activity) against the NCATS DSHEA and TCM libraries (AID 1794841).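 Also: cells exposed to compounds for about 24 h before the protease read; 0% is about no effect.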 In outline:
as §1

Chain of Phospholipid hydroperoxide glutathione peroxidase GPX4 (Homo sapiens) (P36969 whole entry, looked up): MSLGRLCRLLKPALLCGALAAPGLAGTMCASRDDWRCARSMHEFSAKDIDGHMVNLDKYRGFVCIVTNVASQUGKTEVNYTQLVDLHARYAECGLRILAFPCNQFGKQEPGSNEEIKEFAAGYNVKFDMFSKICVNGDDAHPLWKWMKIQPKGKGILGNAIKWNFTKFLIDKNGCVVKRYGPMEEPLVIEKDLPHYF
Chain of Glutathione peroxidase 1 (Homo sapiens) (P07203 whole entry, looked up): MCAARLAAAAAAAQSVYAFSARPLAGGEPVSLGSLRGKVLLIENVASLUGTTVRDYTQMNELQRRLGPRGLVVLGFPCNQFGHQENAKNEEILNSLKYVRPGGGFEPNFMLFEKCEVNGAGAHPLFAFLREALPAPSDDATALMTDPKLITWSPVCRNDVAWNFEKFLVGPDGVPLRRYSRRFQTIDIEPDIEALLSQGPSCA

For `C[C@H](CCC(=O)O)[C@H]1CC[C@H]2[C@@H]3[C@H](O)C[C@@H]4C[C@H](O)CC[C@]4(C)[C@H]3CC[C@]12C`, the Potency entry in assay [1] is “inactive”.

Turning to `CCOC(=O)[C@H]1O[C@@H]1C(=O)N[C@@H](CC(C)C)C(=O)NCCC(C)C`, in assay [2], the call was inactive. Further, the Potency result in assay [1], in assay [3] and in assay [4] was “inactive” throughout.

`CC1(C)O[C@@H]2C[C@H]3[C@@H]4CCC5=CC(=O)C=C[C@]5(C)[C@H]4[C@@H](O)C[C@]3(C)[C@]2(C(=O)CO)O1`: the Potency result in assay [1] and in assay [3] was “inactive” throughout.

With `CC(C)(C)C(=O)OCOC(=O)[C@@H]1N2C(=O)[C@@H](N=CN3CCCCCC3)[C@H]2SC1(C)C`, in assay [1], the Potency entry is “inactive”.

On to `CC(=O)OCC(=O)[C@@]12OC3(CCCC3)O[C@@H]1C[C@H]1[C@@H]3CCC4=CC(=O)C=C[C@]4(C)[C@@]3(F)[C@@H](O)C[C@@]12C`, for which the Potency entry in assay [1] and in assay [3] was “inactive” each time.

For `Cc1cc(O)cc(Oc2cc(C)c(C(=O)O)c(O)c2)c1`, the Potency result in assay [1] and in assay [3] was “inactive” each time.

Regarding `CC1=C(/C=C/C(C)=C/C=C/C(C)=C/CO)C(C)(C)CCC1`, the compound was classed as inactive in assay [5], in assay [6], in assay [7] and in assay [8]. In assay [1], the Potency entry is “inactive”. In addition, the Potency in assay [3] is 17.8 µM (active).

As to `CC(=O)N(CC(C)C(=O)O)c1c(I)cc(I)c(N)c1I` (centres undefined), the Potency result in assay [1] and in assay [3] was “inactive” each time.

`C[C@]12CCC[C@](C)(C(=O)O)C1CCC13C=C(CO)C(CCC12)C3` (some centres undefined): the Potency result in assay [1], in assay [3] and in assay [4] was “inactive” in each case.

Take `C[C@H]1[C@H](C)CC[C@]2(C(=O)O[C@@H]3O[C@H](CO)[C@@H](O)[C@H](O)[C@H]3O)CC[C@]3(C(=O)O)C(=CCC4[C@@]5(C)CC[C@H](O[C@@H]6O[C@H](CO)[C@@H](O)[C@H](O)[C@H]6O)C(C)(C)C5CC[C@]43C)[C@H]12` (some centres undefined): the Potency result in assay [1] and in assay [3] was “inactive” each time. Also, the outcome in assay [4] was “inactive [at 11.6 µM]”.

Consider `CCCCCCCCCCCC[n+]1ccc2ccccc2c1`, for which the Potency result in assay [1] and in assay [3] was “inactive” each time.

As for `CCOc1nc2cccc(C(=O)OCc3oc(=O)oc3C)c2n1Cc1ccc(-c2ccccc2-c2noc(O)n2)cc1`, the Potency entry in assay [1] is “inactive”. In assay [3], the Potency result is “inactive and 12.6 µM (active)”.

On to `CC[N+](CC)(CC)CCC(O)(c1ccccc1)C1CCCCC1` (centres undefined), for which the Potency result in assay [1] and in assay [3] was “inactive” each time.

Turning to `O=C1C[C@@H](c2ccc(O)cc2)Oc2cc(O)ccc21`, the Potency entry in assay [1] and in assay [3] was “inactive” throughout.

For the compound `Cc1cc(C(=O)NNCc2ccccc2)no1`, the Potency result in assay [1] and in assay [3] was “inactive” throughout.

For `CC1(CO)CC[C@]2(C(=O)O[C@@H]3O[C@H](CO)[C@@H](O)[C@H](O)[C@H]3O)CC[C@]3(C)C(=CCC4[C@@]5(C)C[C@H](O)[C@H](O[C@@H]6OC[C@@H](O)[C@H](O)[C@H]6O)[C@@](C)(CO)C5CC[C@]43C)C2C1` (some centres undefined), the Potency entry in assay [1] and in assay [3] was “inactive” throughout. Besides, the activity change, negative = inhibition in assay [4] is 4.3% [at 11.6 µM] (inactive).

Consider `COC(F)(F)C(Cl)Cl`, for which the Potency entry in assay [1] and in assay [3] was “inactive” throughout.

On to `Nc1ncnc2c1ncn2[C@@H]1O[C@H](COP(=O)(O)OP(=O)(O)OP(=O)(O)O)[C@@H](O)[C@H]1O`, for which, in assay [1], the outcome was “inactive [at 0.4 µM]”. In assay [3], the activity change, negative = inhibition is 0.0913% [at 0.409 µM] (inactive).

Take `COc1cc(/C=C/c2cc(O)cc(O[C@@H]3O[C@H](CO)[C@@H](O)[C@H](O)[C@H]3O)c2)ccc1O`: the Potency result in assay [1], in assay [3] and in assay [4] was “inactive” in each case.

As for `C[C@@H]1[C@H](O)[C@@H](C)/C=C/C=C\C=C\C=C\C=C\C=C\C=C\[C@H](O[C@@H]2O[C@H](C)[C@@H](O)[C@H](N)[C@@H]2O)C[C@@H]2O[C@](O)(C[C@@H](O)C[C@@H](O)[C@H](O)CC[C@@H](O)C[C@@H](O)CC(=O)O[C@H]1C)C[C@H](O)[C@H]2C(=O)O` (stereo in doubt), the Potency entry in assay [1] and in assay [3] was “inactive” each time.

Consider `O=C(/C=C/c1ccc(O)cc1)OCC1=CC2OC(=O)C3=CO[C@@H](O[C@@H]4O[C@H](CO)[C@@H](O)[C@H](O)[C@H]4O)[C@H]1[C@@H]32` (some centres undefined), for which the Potency result in assay [1], in assay [3] and in assay [4] was “inactive” throughout.

In the case of `COc1ccc([C@H]2Cc3cccc(O)c3C(=O)O2)cc1`, the Potency result in assay [1] and in assay [3] was “inactive” in each case.

With `CCN(CC)Cc1cc(Nc2ccnc3cc(Cl)ccc23)ccc1O`, the Potency result in assay [1] and in assay [3] was “inactive” in each case.

Regarding `CO/N=C(/C(=O)N[C@@H]1C(=O)N2C(C(=O)O)=C(CSC(=O)c3ccco3)CS[C@H]12)c1csc(N)n1`, the Potency in assay [1] was 8.06 µM (active) and 7.18 µM (active); in assay [3], 7.08 µM (active). The Potency entry in assay [4] was “inactive”.

Consider `O=C(O[C@H]1[C@@H]2C[C@@H]3OC[C@@](O)([C@H]2[C@H](O[C@@H]2O[C@H](CO)[C@@H](O)[C@H](O)[C@H]2O)O3)[C@@H]1O)c1ccccc1`, for which the Potency result in assay [1], in assay [3] and in assay [4] was “inactive” in each case.

`CCCCCCCCCCCCCC[n+]1ccc(C)cc1`: the Potency entry in assay [1] and in assay [3] was “inactive” throughout.

Regarding `Oc1ccc([C@H]2COc3cc(O)ccc3C2)cc1`, the Potency result in assay [1] and in assay [3] was “inactive” in each case.

For `O=C(O)Cc1nn(Cc2nc3cc(C(F)(F)F)ccc3s2)c(=O)c2nccnc12`, the Potency result in assay [1], in assay [3] and in assay [4] was “inactive” in each case.

Take `COc1cc(NC(=O)c2ccccn2)ccc1Cl`: the Potency entry in assay [1] and in assay [3] was “inactive” throughout.

Regarding `CO/N=C(\C(=O)N[C@@H]1C(=O)N2C(C(=O)O)=C(CSc3cnns3)CS[C@H]12)c1csc(N)n1`, the figures for the Potency in assay [1] and in assay [3] were 20.2 µM (active) and 15.8 µM (active), respectively.

For `OC[C@H]1O[C@@H](Oc2cc(O)cc(-c3cc4ccc(O)cc4o3)c2)[C@H](O)[C@@H](O)[C@@H]1O`, in assay [1], the Potency result is “inactive”. The Potency in assay [3] is 8.81 µM (active).
